The record followed here is PubChem BioAssay (NCATS).

Each structure is given as a SMILES string.

The experiment in a line: qHTS profiling of the MIPE4 collection as inhibitors of Plasmodium falciparum (DD2) proliferation (AID 743345). Particulars: P. falciparum Dd2 in erythrocytes, SYBR Green DNA, 72 h; at 28.5 µM (top of the series) unless noted. An excerpt: Plasmodium falciparum is a virulent malarial parasite that kills 1-2 million people worldwide each year. Transmitted by mosquitoes, the sporozoite form of the parasite enters the blood stream to infect hepatocytes, where they become merozoites that infect red blood cells (erythrocytes). Within erythrocytes, merozoites begin a […] cycle of growth and division, after which the parasite is released to infect new red blood cells. Gametocytes, which form within erythrocytes as well, circulate in the bloodstream and are ingested by the mosquito, thereby completing the life cycle. To profile malarial isolates for differential chemical responses and to identify inhibitors of malarial growth, an assay that measures P. falciparum growth and replication within erythrocytes was employed. This assay uses a DNA binding fluorescent dye (SYBR Green) to detect parasite DNA following cell lysis. Because mature erythrocytes lack DNA, only Plasmodium-derived DNA is detected.
The SYBR Green viability assay was adapted from a method described previously (Plouffe et al., 2008). For screening 3 ul culture medium was dispensed into 1536 well black clear bottom plates (Aurora Biotechnologies) using a Multidrop Combi (Thermo Fisher Scientific Inc.), 23 nL compounds in DMSO were added by a pin tool (Kalypsys), and 5 ul of erythrocytes infected with P. falciparum (0.3% parasitemia, 2.5% hematocrit final concentration) were added. The plates were incubated at 37 C in a humidified incubator in 5% CO2 for 72 h, and 2 ul lysis buffer (20 mM Tris HCl, 10 mM EDTA, 0.16% saponin, 1.6% triton X, 10X SYBR Green I supplied as 10,000X […] by Invitrogen) was added to each well. The plates were mixed for 25 sec with gentle shaking and incubated overnight at room temperature in the dark. The following morning, fluorescence intensity at 485(14) nm excitation and 535(25) nm emission wavelengths was measured on an EnVision (Perkin Elmer) plate reader. Plate reads were normalized relative to the control inhibitor (0.29 uM artemisinin) and vehicle (DMSO) wells present on each plate and then corrected by an algorithm using vehicle-only control plates at the beginning and end of the compound plate stack.
In the case of `COc1ccc(-c2cc(=O)c3c(O)cc(O)cc3o2)cc1O`, the parasite growth remaining, % of DMSO control (lower = more inhibition) is 44.4%.
Regarding `O=C1NC(=O)C(=Cc2cccc(C(F)(F)F)c2)S1`, the parasite growth remaining, % of DMSO control (lower = more inhibition) came to 93.5%.
For the molecule `CN1CCN(CCOc2cc(OC3CCOCC3)c3c(Nc4c(Cl)ccc5c4OCO5)ncnc3c2)CC1`, the parasite growth remaining, % of DMSO control (lower = more inhibition) came out at 8.1%.
Next, `CC1(C)CCC(CN2CCN(c3ccc(C(=O)NS(=O)(=O)c4ccc(NCC5CCOCC5)c([N+](=O)[O-])c4)c(Oc4cnc5[nH]ccc5c4)c3)CC2)=C(c2ccc(Cl)cc2)C1`: 76.7%.
The value for `NC(=O)NN=Cc1ccc([N+](=O)[O-])o1` was 48.9%.
Next, `CCc1ccc(OCc2ccccc2C(=O)Nc2ccc3nc(C)cc(N)c3c2)cc1`: 6.22%; `O=c1cc(CN2CCOCC2)occ1OCCCCCSc1ccnc2cc(C(F)(F)F)ccc12`: 56.7%.
Turning to `O=c1cc(-c2ccc(O)cc2)oc2cc(O)cc(O)c12`, the parasite growth remaining, % of DMSO control (lower = more inhibition) amounted to 42.9%.
The value for `CN(C)CCC=C1c2ccccc2COc2ccc(CC(=O)O)cc21` was 91.8%; that for `O=C(NCc1ccncc1)C12C[C@H]3C[C@@H](C1)CC(c1ccc(Cl)cc1)(C3)C2` was 93.6%; that for `CS(=O)c1ccc(-c2nc(-c3ccc(F)cc3)c(-c3ccncc3)[nH]2)cc1` (stereo not given) was 26.4% [at 57.5 µM].
For `COc1cc(NC(=O)c2ccc(-c3ccc(Cl)cc3)o2)cc(OC)c1`, the parasite growth remaining, % of DMSO control (lower = more inhibition) worked out at 97.8%.
For the molecule `CN(C)Cc1ccc(-c2nc3cccc4c3n2CCNC4=O)cc1`, the parasite growth remaining, % of DMSO control (lower = more inhibition) was 100%.
The value for `CC1CCC(C(=O)N(c2cc(C#CC(C)(C)C)sc2C(=O)O)C2CCC(O)CC2)CC1` (stereo not given) was 54.5%.
Next, `Clc1cc(Cl)cc(CNc2ncncc2-c2ccc3c(c2)OCO3)c1`: 47.6%; `O=c1c(-c2ccc(O)cc2)coc2cc(O)ccc12`: 102%; `CC(C)C(C)C=CC(C)C1CCC2C3=CC=C4CC(O)CCC4(C)C3CCC21C` (stereo not given): 102%.
Consider `CC(C)[C@H](CO)Nc1nc(Nc2ccc(C(=O)O)c(Cl)c2)c2ncn(C(C)C)c2n1`, for which the parasite growth remaining, % of DMSO control (lower = more inhibition) is 51%.
The value for `Clc1ccc(CCC(Cn2ccnc2)Sc2c(Cl)cccc2Cl)cc1` (stereo not given) was 6.42%; that for `COCCOc1nc(-c2ccc(Cl)c(Cl)c2)n(-c2ccc(NC(=O)CCl)cc2)n1` was 64%.
With `Cc1ccc(F)c(NC(=O)Nc2ccc(-c3cccc4[nH]nc(N)c34)cc2)c1`, the parasite growth remaining, % of DMSO control (lower = more inhibition) was 37.7%.
In the case of `O=C(N[C@@H](c1ccccc1)[C@@H]1CCCCN1)c1cccc(C(F)(F)F)c1Cl`, the parasite growth remaining, % of DMSO control (lower = more inhibition) was determined as 8.97%.
Take `O=c1cc(-c2cccc3c2Sc2ccccc2S3)oc(N2CCOCC2)c1`: the parasite growth remaining, % of DMSO control (lower = more inhibition) is 90.2%.
The value for `CNC1CCC(N(Cc2cccc(-c3ccncc3)c2)C(=O)c2sc3c(F)ccc(F)c3c2Cl)CC1` (stereo not given) was 7.02%; that for `Cc1ccccc1C(C(=O)NC1CCCCC1)N(C(=O)Cn1ccnc1C)c1cccc(F)c1` (stereo not given) was 36.3%.
As to `O=C(Nc1ccccc1-c1cn2c(CN3CCNCC3)csc2n1)c1cnc2ccccc2n1`, the parasite growth remaining, % of DMSO control (lower = more inhibition) turned out to be 5.73%.
Turning to `COc1cc(N2CCC(N3CCN(C)CC3)CC2)ccc1Nc1ncnc(Nc2ccccc2S(=O)(=O)C(C)C)n1`, the parasite growth remaining, % of DMSO control (lower = more inhibition) was 8.1%.
With `CCCCCNC(=O)N1CCC(CN(Cc2ccc(Cl)cc2)Cc2ccc([N+](=O)[O-])s2)C1` (stereo not given), the parasite growth remaining, % of DMSO control (lower = more inhibition) was 25.2%.
The value for `O=C(OCC#CCSc1nnc(-c2cccc3ccccc23)o1)c1cc2ccccc2s1` was 83%.
Regarding `CCCCCCCCCCCC1=C(O)C(=O)C=C(O)C1=O`, the parasite growth remaining, % of DMSO control (lower = more inhibition) was 63.9%.
The value for `N#CC1(c2ccc(NC(=O)c3cccnc3NCc3ccncc3)cc2)CCCC1` was 72.9%; that for `CC(=O)OC1C(C)OC(Oc2c(-c3ccc(O)cc3)oc3cc(O)cc(O)c3c2=O)C(O)C1OC(C)=O` (stereo not given) was 72.5%; that for `COc1ccc2cccc(CCNC(C)=O)c2c1` was 101%.
Next, `Cc1cnc(C(=O)O)c[n+]1[O-]`: 104%; `CC(C)(C)c1cc(C(=O)O)c(NC(=O)Nc2ccc3[nH]ncc3c2)s1`: 93.1%; `CC(C)C(=O)Nc1ncc(-c2cc(C(F)F)nn2-c2c(Cl)cccc2Cl)s1`: 13.6%.
Next, `CC1(C)S[C@H]2[C@H](NC(=O)[C@@H](N)c3ccc(O)cc3)C(=O)N2[C@@H]1C(=O)O`: 103%.
In the case of `COc1ncc(-c2ccc3nccc(-c4ccnnc4)c3c2)cc1NS(=O)(=O)c1ccc(F)cc1F`, the parasite growth remaining, % of DMSO control (lower = more inhibition) is 7.55%.
Consider `Cc1c(O)cccc1C(=O)N[C@@H](CSc1ccccc1)[C@H](O)CN1C[C@H]2CCCC[C@@H]2C[C@@H]1C(=O)NC(C)(C)C`, for which the parasite growth remaining, % of DMSO control (lower = more inhibition) is 36%.
Next, `CC(C)(C(=O)NCC(F)(F)C(F)(F)F)C(=O)N[C@@H]1C(=O)Nc2ccccc2-c2ccccc21`: 9.25%.
